Screening data as filed in PubChem.
FLuc inh = qHTS Assay for Inhibitors of Firefly Luciferase. 72,000 tested, 2.2% active. purified firefly luciferase, luminescence, 8 min. Potency, µM (top dose mostly 57.1 µM), for the others: at the top dose activity change, negative = inhibition, actives largely listed as inhibitors. AID 411, 2009; also: nearly all actives have a fitted effect of over 40% in size
Target sequence (P08659 whole entry, looked up): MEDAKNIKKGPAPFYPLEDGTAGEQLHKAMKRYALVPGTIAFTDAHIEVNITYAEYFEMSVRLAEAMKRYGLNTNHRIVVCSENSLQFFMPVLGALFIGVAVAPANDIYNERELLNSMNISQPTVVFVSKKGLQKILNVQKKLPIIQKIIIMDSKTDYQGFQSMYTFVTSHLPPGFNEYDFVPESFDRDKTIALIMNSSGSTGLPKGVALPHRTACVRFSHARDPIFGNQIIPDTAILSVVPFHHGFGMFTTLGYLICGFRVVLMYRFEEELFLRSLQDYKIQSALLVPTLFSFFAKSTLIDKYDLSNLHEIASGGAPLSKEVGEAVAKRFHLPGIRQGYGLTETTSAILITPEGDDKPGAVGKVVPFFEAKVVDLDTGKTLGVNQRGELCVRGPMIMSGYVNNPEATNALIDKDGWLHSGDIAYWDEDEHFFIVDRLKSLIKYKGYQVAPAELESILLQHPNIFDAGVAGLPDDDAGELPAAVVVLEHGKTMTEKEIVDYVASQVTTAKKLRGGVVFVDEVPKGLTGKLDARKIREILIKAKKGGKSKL
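Substrate buffer containing 10 uM ATP (pH 7.2 imidazole, Mg2+, KCl, detergent, BSA) is dispensed, compound pinned in, then luciferase/luciferin detector mix added. After 8 min at ambient temperature, light output is measured.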
ALOX15 inhib = qHTS Assay for Inhibitors of 15-hLO (15-human lipoxygenase) | Polyunsaturated fatty acid lipoxygenase ALOX15 (Homo sapiens), P16050 | purified 15hLO-1, xylenol orange hydroperoxide absorbance | Potency, µM (series often up to 57.1 µM), inactives show top-dose activity change, negative = inhibition, actives largely listed as inhibitors | 74,000 tested, 1.4% active | AID 887, 2007; also: nearly all actives have a fitted effect of over 55% in size
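Hydroperoxide formed from arachidonic acid (50 uM) by purified human 15hLO-1 (40 nM) oxidizes ferrous iron, and the ferric-xylenol orange complex is read at 573 versus 405 nm. Compounds were preincubated 15 min; reaction ran 6 min at room temperature.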
ERK AVP inh = qHTS Assay for Inhibitors of the ERK Signaling Pathway using a Homogeneous Screening Assay; 72,000 tested, 0.99% active; Potency, µM (titrated, usually from 57.5 µM), without a hit: at the top dose activity, negative = inhibition, usual class: inhibitors; HEK293-V1b, vasopressin-stimulated pERK AlphaScreen; also: nearly all actives have a fitted effect of over 55% in size
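V1b-HEK293 cells; cpd 30 min 37C; 25 nM vasopressin 5 min; lyse 10 min; AlphaScreen beads 5 hr RT. Normalized to DMSO basal and 25 nM vasopressin; AC50 by Hill fit.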
PK Bst = Pyruvate Kinase | purified pyruvate kinase, luminescence ATP production; ribose 5-phosphate activator present at AC10 | Potency, µM | 51,000 tested, 1.2% active; in the data active = potency below about 11 µM; inconclusive = mostly about 12 µM to 25 µM;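 the screen sought inhibitors and activators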;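 also: scaled between full activation by ribose 5 phosphate and full inhibition by luteolin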
HSD17B inhib = qHTS Assay for Inhibitors of HSD17B4, hydroxysteroid (17-beta) dehydrogenase 4 | recombinant HSD17B10, NADH fluorescence kinetic | Potency, µM (doses to about 57.1 µM), inactives show at the highest dose activity change, negative = inhibition, usual class: inhibitors | 75,000 tested, 7.6% active | AID 893, 2007;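 also: the protocol describes HADH2 (HSD17B10) and not the HSD17B4 of the title; nearly all actives have a fitted effect of over 70% in size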
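20 nM HADH2, pH 9.0 Tris/Tween; cpd preinc 15 min RT; start w/ 1 mM NAD+ + 90 uM b-hydroxybutyryl-CoA; kinetic fluor ex360/em450 q30s x 4 min; delta last-first.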
HADH2 inhib = qHTS Assay for Inhibitors of HADH2 (Hydroxyacyl-Coenzyme A Dehydrogenase, Type II); 73,000 tested, 3.4% active; 3-hydroxyacyl-CoA dehydrogenase type-2 (Homo sapiens), Q99714; recombinant HADH2, NADH fluorescence, beta-hydroxybutyryl-CoA; AID 886, 2007; Potency, µM (highest dose often 57.1 µM), for inactives: top-dose activity change, negative = inhibition, actives largely listed as inhibitors; also: nearly all actives have a fitted effect of over 60% in size
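Activity measured as NADH fluorescence gain (360/450 nm), taken as the change between first and last reads of a 4-min kinetic run. Conditions: pH 9.0 Tris buffer, 20 nM E. coli-expressed His-tagged enzyme, 1 mM NAD+, 90 uM beta-hydroxybutyryl-CoA; 15-min compound preincubation.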
An asterisk follows results filed as active; i = inactive; ? = inconclusive; nt = not tested or not shown; [ ] = another dose, or the depositor's remark. This is a sample that favours compounds with a hit; in the whole collection about 11% have one here. Unless noted, calls follow the shape of the dose curve; as a rule, active = well fitted curve in the direction sought with a large enough effect; inconclusive = small, poorly fitted or top-dose-only effect, or another doubt; inactive = no such curve, though single readings can be large; an effect the other way counts as inactive or inconclusive. Unless noted, % is scaled to controls: 0 for no effect and ±100 for the full control effect; potency is read from the fitted curve at half-maximal effect.

SMILES	FLuc inh	ALOX15 inhib	ERK AVP inh	PK Bst	HSD17B inhib	HADH2 inhib
Cc1nc(N)sc1-c1csc(Nc2ccc(Cl)cn2)n1	-3%	-15%	-21%	i	-7%	?
CCCCOC(=O)c1[nH]c2c(c1C)C(=O)CC(c1cc(OC)c(OC)c(OC)c1)C2 (stereo not given)	2%	-10%	25µM*	nt	2%	-5%
c1ccc(Nc2ncncc2-c2ccc3c(c2)OCO3)cc1	1%[2.29 µM]	2%	-29%	nt	5%	-19%
Cc1cc(NCCOCCO)n2ncc(-c3ccc(Cl)cc3)c2n1	6.3µM*	-17%	-8%	6.7*	32µM*	-2%
COC(=O)[C@@]1(Cc2ccccc2)[C@H]2c3cc(C(=O)N4CCCC4)n(CC4CC4)c3C[C@H]2CN1C(=O)c1ccccc1	nt	nt	-15%	nt	-16%	-9%
Cc1nc2cnc(N3CCNCC3)nc2n(Cc2cccs2)c1=O	1%[11.4 µM]	7%	-18%	nt	?	-3%
COc1cccc2c1C(=O)c1c(O)c3c(c(O)c1C2=O)C[C@](O)(C(=O)CO)C[C@H]3O[C@@H]1C[C@H](N)[C@H](O)[C@H](C)O1	-10%[25.5 µM]	12%[25.6 µM]	-16%[25.7 µM]	nt	1%[25.6 µM]	-2%[25.6 µM]
CCCc1nc2oc3c(NCc4ccccn4)ncnc3c2c2c1COC(C)(C)C2	6%	5%	-20%	>57	13µM*	?
Cc1cnc(-c2nnc(N(C)C(=O)C3CCOC3)s2)cn1 (stereo not given)	0%	-5%	-11%	>57	25µM*	25µM*
C[N+](C)(N)CCC[N+](C)(C)N	1%[11.4 µM]	12%[11.4 µM]	0%[11.5 µM]	nt	6%[11.4 µM]	1%[11.4 µM]
O=C(Nc1ccc(CN2CCOCC2)cc1)c1cccs1	25µM*	0%	-5%	nt	-4%	4%
NC1=C2NC=N[C@@H]2N(C/C=C\c2ccccc2)C=N1	0%[11.4 µM]	8%[11.4 µM]	-7%[11.5 µM]	nt	2%[11.4 µM]	3%[11.4 µM]
COc1ccc(C2NC(=O)NC3=C2CCc2ccccc23)cc1 (stereo not given)	4%	-26%	5%	nt	20µM*	?
Cc1cccn2c(=O)c3cc(C(=O)NCC4CCCO4)n(C)c3nc12 (stereo not given)	3%	8%	20%	>57	3.2µM*	-8%
Cc1c(NC(=O)CN2C(=O)c3ccccc3S2(=O)=O)c(=O)n(-c2ccccc2)n1C	2%	-1%	-7%	>57	-2%	-3%
C[C@H]1C[C@@H]2[C@@H]([C@@H](O)C[C@@]3(C)[C@H]2CC[C@]3(O)C(=O)CO)[C@@]2(C)C=CC(=O)C=C12	6%[25.5 µM]	-1%[25.6 µM]	6%[25.7 µM]	nt	13µM*	8%[25.6 µM]
COc1ccc(CCNc2nc(-c3ccco3)cc(C(F)(F)F)n2)cc1OC	-1%	-23%	23%	>57	0%	-16%
O=C(O)[C@@H](O)[C@@H](O)[C@@H](O[C@H]1O[C@@H](CO)[C@@H](O)[C@@H](O)[C@@H]1O)[C@@H](O)CO	4%[25.5 µM]	14%[25.6 µM]	7%[25.7 µM]	nt	2%[25.6 µM]	0%[25.6 µM]
CSc1ncnc2c1ncn2CC(=O)[C@H]1CC[C@H]2[C@H]3CCC4=CC(=O)CC[C@@]4(C)[C@@H]3CC[C@@]12C	0%[11.4 µM]	-17%[11.4 µM]	4µM*	nt	2%[11.4 µM]	21%[11.4 µM]
Cc1ccc(C(=O)Nc2nc3ccccc3c(=O)s2)cc1	?	?	5%	6.8*	-8%	-20%
COC(=O)c1ccc(CSc2nc3scc(-c4cccs4)c3c(=O)[nH]2)o1	0%	-20%	-30%	>57	20µM*	10µM*
COC(=O)CNc1c(-c2ccccn2)nc2ccc(Br)cn12	13µM*	-22%	7%	?	-10%	-6%
Cc1nn2cc(-c3ccc(Cl)cc3)nc2s1	3.2µM*	-27%	-15%	?	1%	-4%
CC(C)c1ccc(CNc2ccc(N3CCOCC3)cc2)cc1	-2%	7.9µM*	?	>57	-7%	-1%
Cc1ccc2nc(-c3ccccc3)cn2c1	0.25µM*	4%	23%	0.39*	32µM*	44%
Cc1ccc2cc(CN(Cc3ccco3)C(=O)c3ccccc3)c(=O)[nH]c2c1C	1%	6%	21%	>57	?	4%
COc1cccc(C(=O)Nc2ccc(N(C)C)cc2)c1OC	16µM*	-16%	?	i	1%	-2%
O=C(NCCCn1ccnc1)c1cn(-c2ccccc2)nc1-c1ccc(F)cc1	13µM*	33%	-11%	i	-2%	-6%
